Hits are enriched below; roughly 7% of the tested compounds scored in any of these assays.
ADAM10 inh: ADAM10 inhibition, QFRET primary screen | O14672 | AID 720582 | recombinant ADAM10, EDANS/DABCYL FRET peptide cleavage, 3 h | 370,000 tested, 0.62% active | inhibition, % at 7 µM;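 active means inhibition above a per-campaign cutoff equal to the mean of compounds falling between control-based bounds plus 3 SD, cut at about 20% in these data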
rCAG binder: r(CAG) repeat RNA binding; TO-PRO-1 dye displacement fluorescence; 370,000 tested, 1.3% active; inhibition, % at 3 µM;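 active means inhibition above the plate cutoff, the mean of all test compounds on that plate plus 3 SD, cut at about 35% in these data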;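 further: higher means more dye released from RNA so lower well fluorescence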
AHR activator: human AHR activation. P35869. AHR-responsive luciferase reporter cells, luminescence. activation, % at 5 µM. 320,000 tested, 2.5% active. AID 2796; in the data active means activation above about 47%
KLK7 zymogen act: proKLK7 (human) activation, primary screen; activation, % at 7 µM; 370,000 tested, 0.9% active; AID 652039; P49862; purified proKLK7, EDANS-DABCYL substrate fluorescence; 100% is mature enzyme control, 0% vehicle;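 active means activation above the mean of all tested compounds plus 3 SD, computed per campaign excluding outliers beyond control limits, cut at about 13% in these data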
Target sequence (P49862 whole entry, looked up): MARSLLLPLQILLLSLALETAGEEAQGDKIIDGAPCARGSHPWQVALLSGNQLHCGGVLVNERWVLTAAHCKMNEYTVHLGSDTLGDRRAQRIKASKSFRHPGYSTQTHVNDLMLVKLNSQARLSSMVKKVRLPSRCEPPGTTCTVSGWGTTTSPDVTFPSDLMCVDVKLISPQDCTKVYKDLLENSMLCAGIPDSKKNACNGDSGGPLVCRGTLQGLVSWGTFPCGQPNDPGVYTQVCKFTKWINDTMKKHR
GRIN3A LBD mod: modulates the human NR3A ligand-binding domain; NR3A LBD differential scanning fluorimetry, Tm shift; 0% = protein alone, 100% = glycine-bound protein; Tm shift relative to glycine control, % at 25 µM; 340,000 tested, 2.5% active;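 active means melting temperature shift of at least 10% of the positive control shift, at one fixed dose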
ADAM17 inh: inhibitors of human ADAM17; P78536; recombinant ADAM17, EDANS/DABCYL FRET peptide cleavage; inhibition, % at 6.95 µM; 370,000 tested, 0.83% active; AID 720648;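 active means inhibition above the mean of compounds lying between control limits plus 3 SD, set per campaign, cut at about 8.5% in these data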
Large screens that a line does not name were inactive.

CCOc1ccc(-n2c(SCC(=O)Nc3ccc(OCc4ccccc4)cc3)nnc2-c2ccc(Cl)cc2)cc1	none (no result: AHR activator, GRIN3A LBD mod)
CCOc1cc(C(=O)Nc2cc(C)on2)cc(OCC)c1OCC	AHR activator 63.7
COC(=O)[C@]12C[C@H](CC(=O)NCC3CCCCC3)C(=O)N(Cc3ccc4c(c3)OCO4)C1=C[C@H](C(C)C)O[C@@H]2C1CC1	none (no result: AHR activator, GRIN3A LBD mod)
COc1cc(/C=N\Nc2ccc([N+](=O)[O-])cc2)ccc1OCC(=O)Nc1ccc(C)c(C)c1	GRIN3A LBD mod 17 (no result: AHR activator)
Cc1nc(NC(=O)Nc2ccc(Cl)cc2)sc1C	GRIN3A LBD mod 12
COc1ccc2cc(/C=C3\SC(=S)NC3=O)c(N3CCOCC3)nc2c1	rCAG binder 65
Cc1ccc(C(C)C)cc1NC(=O)Nc1ccc([N+](=O)[O-])cc1	GRIN3A LBD mod 25
CCN1N=C(c2ccccc2)Cn2c1nc1ccccc12	AHR activator 67
CC(=O)c1sc(N/N=C/c2cccc(O)c2)nc1C	GRIN3A LBD mod 13.7
CN(Cc1ccccc1)C(=O)OCc1cn(Cc2ccccc2Cl)nn1	none (no result: AHR activator, GRIN3A LBD mod)
O=C(N/N=C/c1cccc(O)c1)c1csc2ccccc12	GRIN3A LBD mod 22
NC(=O)N/N=C/c1sc(N2CCCCC2)nc1-c1cccs1	none
COc1ccc(C(C)(O)c2nc(-c3ccccc3OC)cs2)cc1 (configuration not stated)	none (no result: AHR activator, GRIN3A LBD mod)
CN1CCN(S(=O)(=O)c2cccc(C(=O)Nc3cccc([N+](=O)[O-])c3)c2)CC1	GRIN3A LBD mod 17
Cn1ncc(Cl)c1C(=O)NC(=S)Nc1sc2c(c1C#N)CCCCC2	GRIN3A LBD mod 13.2
COc1cc([N+](=O)[O-])ccc1NC(=O)CSc1nc2ccccc2n1-c1ccccc1	AHR activator 61.3 (no result: GRIN3A LBD mod)
Cc1cccc2nc(-c3ccccc3)c(-c3ccc(CN4CCC5(CC4)CNc4ccccc45)cc3)nc12	none (no result: AHR activator, GRIN3A LBD mod)
Cc1ccc(NC(=O)c2ccc(-n3cccn3)c([N+](=O)[O-])c2)cc1C	GRIN3A LBD mod 13
CCCCCCCCN1C(=O)[C@@H](CC(=O)NCCCOCCCC)C[C@@]2(C(=O)OC)C1=C[C@H](C(C)C)O[C@@H]2C1CC1	none (no result: AHR activator, GRIN3A LBD mod)
Oc1[nH]c2ccccc2c1C1=NCCCCC1	AHR activator 62
COc1ccc(NC(=O)N(C)C[C@H]2Oc3c(NC(=O)Nc4ccc(C(F)(F)F)cc4)cccc3C(=O)N([C@H](C)CO)C[C@@H]2C)cc1	GRIN3A LBD mod 16, ADAM17 inh 9.9
NC(=O)c1cc([N+](=O)[O-])c(Cl)cc1NCc1ccccn1	AHR activator 66.6
C[n+]1c2n(c3ccccc31)N=C(c1ccc(-c3ccccc3)cc1)CS2	AHR activator 53
C=CCOC(=O)N[C@H](c1ccc(-c2ccccc2)cc1)[C@H](C)/C=C/CC(=O)OC	none (no result: AHR activator, GRIN3A LBD mod)
Clc1ccccc1-c1nc(-c2ccccc2)n[nH]1	AHR activator 66.3
C[C@H](CO)N1C[C@H](C)[C@H](CN(C)S(=O)(=O)c2cccc(F)c2)OCc2ccccc2-c2c(n(C)c3ccccc23)C1=O	none (no result: AHR activator, GRIN3A LBD mod)
Oc1ccc(N=Cc2ccc(OCc3ccccc3)cc2)cc1	GRIN3A LBD mod 10
C[C@H](CO)N1C[C@H](C)[C@@H](CN(C)C(=O)Nc2ccc3c(c2)OCO3)Oc2c(NC(=O)Nc3ccc(C(F)(F)F)cc3)cccc2C1=O	GRIN3A LBD mod 21, ADAM17 inh 9.4
Cc1cc(Br)ccc1NC(=O)c1ccc(-n2cncn2)c([N+](=O)[O-])c1	AHR activator 66
CC(C)(C)NC(=O)C(c1ccncc1)n1c(=O)c(-c2ccco2)nc2ccccc21 (configuration not stated)	none (no result: AHR activator, GRIN3A LBD mod)
C=CCC[C@@H](Cc1ccc(F)cc1)C(=O)OC[C@@H](Cc1c[nH]c2ccccc12)NC(=O)[C@H](CC=C)CC(=O)NCCO	none
Cc1ccc(-c2nc3[nH]c(=O)cc(NC(=O)c4cccs4)n3n2)cc1	none
COC(=O)c1[nH]c2ccc(C)cc2c1NC(=O)CN1CCCc2ccccc21	AHR activator 57
O=C(CSc1nnc(NC(=O)C2CC(=O)N(c3ccc(F)cc3)C2)s1)NC1CCCC1 (configuration not stated)	none
COC(=O)Cc1nnn2c1[C@@H](C)[C@@H](c1ccccc1Br)OC[C@@H]2c1ccccc1	none (no result: AHR activator, GRIN3A LBD mod)
O=C(N/N=C/c1ccc(F)cc1)c1cccc(NC(=O)c2ccc(F)cc2)c1	AHR activator 60, GRIN3A LBD mod 33
CCOC(=O)N/N=C/c1cccc(Cl)c1Cl	none
O=C(CCS(=O)(=O)c1ccccc1)Nc1nc2c(s1)COc1ccccc1-2	AHR activator 62.7
Oc1ccccc1-c1cc(-c2ccco2)[nH]n1	none
C#CCOCCOCCOCCNc1nc(N2CCOCC2)nc(N2CCN(C(=O)[C@H](CCC(=O)O)n3cc(C(N)CC(C)C)nn3)CC2)n1 (some centres not stated)	none (no result: rCAG binder, AHR activator, KLK7 zymogen act, GRIN3A LBD mod)
O=C(Nc1cccc2nsnc12)c1ccc(-c2cccc(Cl)c2)o1	AHR activator 52
COC(=O)CNC(=O)CSc1nc2c(sc(=S)n2-c2ccccc2)c(=O)[nH]1	none (no result: AHR activator)
CC(C)(C)NC(=O)C(c1ccccc1)n1c(=O)c(-c2ccco2)nc2ccccc21 (configuration not stated)	rCAG binder 36.3 (no result: AHR activator, GRIN3A LBD mod)

Bioassay records deposited in PubChem by several laboratories.
